Measurements published in PubChem BioAssay.
Active and inactive are the calls of the source.

Columns and labels:
[1] = small molecules captured by biotinylated probe aFSTL3 – biochemical, small-molecule microarray, fluorescence 635/667, stem cell growth factor project, primary screen (AID 1064); settings: higher = more signal;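 note: measures binding of the biotinylated anti-FSTL3 antibody to printed compounds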
[2] = binders from COS7 lysate, DM2A8 probe, primary screen, torsin A project, cell lysate, small-molecule microarray, fluorescence 635/667 (AID 1065); settings: higher = more signal, COS7 lysate expressing mutant human TOR1A
[3] = small molecules captured by biotinylated probe aFGF2 – biochemical, small-molecule microarray, fluorescence 635/667, stem cell growth factor project, primary screen (AID 1067); settings: higher = more signal;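 note: measures binding of biotinylated aFGF2 protein to printed compounds on slides; z-score merges feature fluorescence and signal-to-noise across triplicate slides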
[4] = small molecules captured by biotinylated probe aFGF10 – biochemical, small-molecule microarray, fluorescence 635/667, stem cell growth factor project, primary screen (AID 1071); settings: higher = more signal;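 note: score merges 667 nm spot intensity and signal to noise from triplicate slides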
[5] = target: Neurogenic locus notch homolog protein 2 (Homo sapiens) (UniProt Q04721); test: small molecules binding Notch2 protein – biochemical, small-molecule microarray, 635 nm fluorescence, stem cell growth factors, primary screen (AID 1073); settings: higher = more signal
[6] = target: Pro-neuregulin-1, membrane-bound isoform (Homo sapiens) (UniProt Q02297); test: small molecules binding neuregulin-1 protein – biochemical, small-molecule microarray, fluorescence 635/667, psychiatric disease protein project, primary screen (AID 1075); settings: NRG1 binding, 635 nm fluorescence, higher = more signal;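 note: score combines 667 nm spot fluorescence with signal to noise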
[7] = tested on: Neuregulin-1 EGF-like domain; test: small molecules binding NRG1 EGF domain – biochemical, small-molecule microarray, 635 nm fluorescence, primary screen (AID 1081); settings: higher = more signal;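 note: binding of the protein to compounds printed on small-molecule microarray slides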
[8] = FRG1 expression reporter modulators in myotubes – cell-based, C2C12 myotubes, firefly/Renilla luciferase, luminescence, FRG1 inhibition for FSHD, primary screen (AID 1084); settings: FRG1 promoter luciferase, higher = more signal, called active from +8 up or from −8 down
[9] = small molecules captured by biotinylated probe aFST – biochemical, small-molecule microarray, fluorescence 635/667, stem cell growth factor project, primary screen (AID 1086); settings: higher = more signal;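 note: score merges 667 nm fluorescence with signal-to-noise of each printed compound spot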
[10] = binders of probe aHhip on microarray, primary screen, stem cell growth factor project, biochemical, small-molecule microarray, fluorescence 635/667 (AID 1087); settings: higher = more signal;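 note: score merges spot fluorescence at 667nm with spot signal to noise ratio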
[11] = tested on: PRMT1 (protein arginine N-methyltransferase 1); test: small molecules binding arginine methyltransferase PRMT1 – biochemical, small-molecule microarray, 635 nm fluorescence, primary screen (AID 1088); settings: higher = more signal;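 note: binding of Prmt1 protein to compounds spotted on small-molecule microarray slides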
[12] = growth effects on S. cerevisiae YJM789 – YJM789 clinical isolate, OD600, 24 h, basal, primary screen (AID 1089); settings: higher = more signal, called active from +8 up or from −8 down;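 note: growth of clinical yeast isolate S. cerevisiae YJM 789 seeded 1000 cells per well; test concentration not given here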
[13] = S. pombe growth modifiers, basal conditions – strain 972, OD600, 24 h, no modulator, primary screen (AID 1090);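 note: basal condition with compound alone and no growth modifier present; test concentration not given here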; settings: S. pombe 972 growth, higher = more signal, called active from +8 up or from −8 down
[14] = budding yeast growth modifiers under rapamycin – strain BY4716, OD600, 96 h, primary screen (AID 1091); note: test concentration not given here; settings: S. cerevisiae BY4716 + rapamycin, higher = more signal, called active from +8 up or from −8 down
[15] = target: Torsin-1A-interacting protein 2 (Homo sapiens) (UniProt Q8NFQ8); test: small molecules binding lysate-expressed LULL1 – cell lysate, human LULL1 lysate, 635/667 nm fluorescence, primary screen (AID 1092); settings: small-molecule microarray, hLULL1 lysate binding, 635 nm fluorescence; higher = more signal;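 note: probe is lysate of COS7 cells overexpressing human LULL1; score merges per-feature 667 nm fluorescence with signal-to-noise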
[16] = optical density change of DRC41 E. coli – strain DRC41, OD650, 24 h, E. coli filamentation project, primary screen (AID 1093);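 note: MC1000 strain lacking acrAB efflux and sulA so SOS filamentation is blocked; test concentration not given here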; settings: E. coli DRC41 growth, higher = more signal, called active from +8 up or from −8 down
[17] = probe aLefty2 binding to arrayed compounds – biochemical, biotinylated probe, 635/667 nm fluorescence, primary screen (AID 1094); settings: small-molecule microarray, higher = more signal;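 note: score merges spot fluorescence near 667 nm with spot signal-to-noise ratio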
[18] = tested on: Noggin (protein binding on small-molecule microarray); test: small molecules binding Noggin protein – biochemical, 635/667 nm fluorescence, primary screen (AID 1095); settings: 635 nm fluorescence, higher = more signal;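 note: score merges 667 nm feature fluorescence with signal to noise over triplicate slides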
[19] = target: Neurogenic locus notch homolog protein 3 (Homo sapiens) (UniProt Q9UM47); test: small molecules binding NOTCH3 protein – biochemical, 635/667 nm fluorescence, primary screen (AID 1096); settings: small-molecule microarray, 635 nm fluorescence, higher = more signal
[20] = probe aEGFR binding to arrayed compounds – biochemical, biotinylated probe, 635/667 nm fluorescence, primary screen (AID 1097); settings: small-molecule microarray, higher = more signal;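 note: probe is a biotinylated anti-EGFR antibody binding compounds printed on slides; score combines fluorescence near 667 nm and signal to noise of each spot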

Chain of Pro-neuregulin-1, membrane-bound isoform (Homo sapiens) (Q02297 whole entry, looked up, the tested form may be a part, canonical isoform): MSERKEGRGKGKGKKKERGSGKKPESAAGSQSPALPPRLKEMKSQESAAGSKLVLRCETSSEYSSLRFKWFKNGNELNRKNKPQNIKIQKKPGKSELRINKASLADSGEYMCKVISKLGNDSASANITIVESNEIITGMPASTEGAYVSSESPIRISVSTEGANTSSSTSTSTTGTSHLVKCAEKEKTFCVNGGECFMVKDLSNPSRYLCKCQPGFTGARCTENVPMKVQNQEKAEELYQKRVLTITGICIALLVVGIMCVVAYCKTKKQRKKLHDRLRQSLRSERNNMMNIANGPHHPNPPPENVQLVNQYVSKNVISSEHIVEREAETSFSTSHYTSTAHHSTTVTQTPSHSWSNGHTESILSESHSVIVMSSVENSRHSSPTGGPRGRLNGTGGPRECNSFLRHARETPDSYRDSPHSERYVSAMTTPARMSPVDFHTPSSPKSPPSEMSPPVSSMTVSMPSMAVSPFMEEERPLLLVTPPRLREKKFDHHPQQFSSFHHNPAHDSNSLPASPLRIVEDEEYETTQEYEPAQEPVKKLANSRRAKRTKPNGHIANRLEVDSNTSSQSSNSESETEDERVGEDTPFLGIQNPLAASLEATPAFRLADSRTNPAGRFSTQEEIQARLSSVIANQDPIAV
Chain of Neurogenic locus notch homolog protein 2 (Homo sapiens) (Q04721 whole entry, looked up, canonical isoform): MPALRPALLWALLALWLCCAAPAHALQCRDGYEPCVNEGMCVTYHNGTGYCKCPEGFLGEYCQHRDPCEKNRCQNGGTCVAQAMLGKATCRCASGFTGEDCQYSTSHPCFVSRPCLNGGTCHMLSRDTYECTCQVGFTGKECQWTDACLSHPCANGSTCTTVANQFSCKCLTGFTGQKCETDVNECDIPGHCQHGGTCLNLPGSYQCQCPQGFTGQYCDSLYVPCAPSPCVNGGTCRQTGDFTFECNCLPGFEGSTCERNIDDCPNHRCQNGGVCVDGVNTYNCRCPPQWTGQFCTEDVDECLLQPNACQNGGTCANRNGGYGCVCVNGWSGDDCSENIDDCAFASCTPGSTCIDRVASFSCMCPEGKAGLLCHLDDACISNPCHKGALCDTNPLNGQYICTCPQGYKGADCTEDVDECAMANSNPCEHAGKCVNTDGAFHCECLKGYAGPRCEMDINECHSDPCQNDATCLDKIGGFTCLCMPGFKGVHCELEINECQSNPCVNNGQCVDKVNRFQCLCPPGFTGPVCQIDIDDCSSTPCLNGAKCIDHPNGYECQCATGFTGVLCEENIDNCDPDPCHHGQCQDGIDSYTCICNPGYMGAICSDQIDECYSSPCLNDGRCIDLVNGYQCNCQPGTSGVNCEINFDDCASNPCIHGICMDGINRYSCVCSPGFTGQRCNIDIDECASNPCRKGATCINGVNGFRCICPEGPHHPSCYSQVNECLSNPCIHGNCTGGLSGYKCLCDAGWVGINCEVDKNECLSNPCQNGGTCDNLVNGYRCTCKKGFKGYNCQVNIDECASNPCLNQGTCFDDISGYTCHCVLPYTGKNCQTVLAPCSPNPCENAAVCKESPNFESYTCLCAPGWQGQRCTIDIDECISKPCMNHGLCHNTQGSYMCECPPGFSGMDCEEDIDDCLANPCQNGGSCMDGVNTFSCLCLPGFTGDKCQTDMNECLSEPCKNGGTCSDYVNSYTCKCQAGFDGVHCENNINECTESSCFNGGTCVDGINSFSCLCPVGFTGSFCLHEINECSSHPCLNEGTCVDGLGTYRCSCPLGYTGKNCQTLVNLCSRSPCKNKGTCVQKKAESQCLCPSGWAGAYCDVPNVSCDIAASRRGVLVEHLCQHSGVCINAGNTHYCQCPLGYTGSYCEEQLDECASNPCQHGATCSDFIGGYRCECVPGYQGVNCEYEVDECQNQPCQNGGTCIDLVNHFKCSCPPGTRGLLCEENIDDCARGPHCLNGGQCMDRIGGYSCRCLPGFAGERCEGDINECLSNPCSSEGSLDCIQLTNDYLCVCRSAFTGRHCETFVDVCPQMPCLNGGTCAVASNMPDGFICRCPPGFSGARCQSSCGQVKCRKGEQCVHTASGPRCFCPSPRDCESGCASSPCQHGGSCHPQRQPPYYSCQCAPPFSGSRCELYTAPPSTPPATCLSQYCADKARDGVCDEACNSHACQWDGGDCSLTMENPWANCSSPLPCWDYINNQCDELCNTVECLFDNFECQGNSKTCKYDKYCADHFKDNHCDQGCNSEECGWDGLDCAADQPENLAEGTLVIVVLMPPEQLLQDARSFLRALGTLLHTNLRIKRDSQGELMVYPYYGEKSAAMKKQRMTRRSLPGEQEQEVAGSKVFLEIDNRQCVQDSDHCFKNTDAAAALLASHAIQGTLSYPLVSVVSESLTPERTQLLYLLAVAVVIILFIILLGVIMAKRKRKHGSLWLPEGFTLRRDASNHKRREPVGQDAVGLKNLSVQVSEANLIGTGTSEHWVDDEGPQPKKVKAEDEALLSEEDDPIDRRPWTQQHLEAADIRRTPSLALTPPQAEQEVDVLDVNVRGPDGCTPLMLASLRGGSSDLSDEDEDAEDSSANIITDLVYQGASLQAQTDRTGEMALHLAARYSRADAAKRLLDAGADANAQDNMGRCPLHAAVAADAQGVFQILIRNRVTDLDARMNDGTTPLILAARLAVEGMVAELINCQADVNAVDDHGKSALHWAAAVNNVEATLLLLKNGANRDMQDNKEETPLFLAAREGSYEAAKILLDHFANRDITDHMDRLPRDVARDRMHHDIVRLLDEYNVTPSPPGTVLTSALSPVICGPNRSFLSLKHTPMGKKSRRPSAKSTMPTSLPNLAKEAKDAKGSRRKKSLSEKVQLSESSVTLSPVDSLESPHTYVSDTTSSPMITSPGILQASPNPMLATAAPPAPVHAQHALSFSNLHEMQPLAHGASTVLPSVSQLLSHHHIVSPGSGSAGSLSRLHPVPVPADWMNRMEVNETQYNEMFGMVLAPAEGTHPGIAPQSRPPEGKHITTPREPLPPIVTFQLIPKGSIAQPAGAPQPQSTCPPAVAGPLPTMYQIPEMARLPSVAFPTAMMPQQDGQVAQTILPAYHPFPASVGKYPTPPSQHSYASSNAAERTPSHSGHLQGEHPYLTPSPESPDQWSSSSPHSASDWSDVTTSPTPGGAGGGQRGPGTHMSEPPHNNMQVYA
Chain of Torsin-1A-interacting protein 2 (Homo sapiens) (Q8NFQ8 whole entry, looked up): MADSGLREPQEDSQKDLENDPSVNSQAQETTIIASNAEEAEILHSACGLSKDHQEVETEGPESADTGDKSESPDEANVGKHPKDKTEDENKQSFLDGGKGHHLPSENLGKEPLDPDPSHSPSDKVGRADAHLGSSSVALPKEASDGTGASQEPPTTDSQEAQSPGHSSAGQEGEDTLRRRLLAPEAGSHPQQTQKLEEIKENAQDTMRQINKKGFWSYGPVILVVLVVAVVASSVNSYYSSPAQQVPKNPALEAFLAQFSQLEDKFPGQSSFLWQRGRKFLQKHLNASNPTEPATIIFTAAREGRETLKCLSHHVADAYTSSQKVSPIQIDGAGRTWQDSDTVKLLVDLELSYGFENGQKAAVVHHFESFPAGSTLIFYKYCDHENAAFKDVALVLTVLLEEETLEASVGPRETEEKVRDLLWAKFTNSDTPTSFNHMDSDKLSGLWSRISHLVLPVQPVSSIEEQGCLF

SMILES	composite z-score [1]	composite z-score [2]	composite z-score [3]	composite z-score [4]	composite z-score [5]	composite z-score [6]	composite z-score [7]	z-score [8]	composite z-score [9]	composite z-score [10]	composite z-score [11]	z-score [12]	z-score [13]	z-score [14]	composite z-score [15]	z-score [16]	composite z-score [17]	composite z-score [18]	composite z-score [19]	composite z-score [20]
CC(C)NC(=O)[C@@H]1c2ccccc2C(=O)N(Cc2cc(C(F)(F)F)cc(C(F)(F)F)c2)[C@H]1c1ccc(CO)cc1	0.27	0.255	0.0032	-0.0264	0.805	0.104	0.663	0.306 (inactive)	0.619	0.0596	1.46	-0.245 (inactive)	-0.593 (inactive)	-0.517 (inactive)	2.4	-0.216 (inactive)	-0.0107	0.598	1.04	-0.0248
C[C@]12C(=O)N(CCCO)[C@@H]3C(=O)N(c4ccc(Cl)cc4)CC=CC31O[C@@H]1/C=C\CCCOC(=O)C12 (stereo not given in full)	-0.157	-0.549	-0.0895	-0.512	-1.37	-0.0724	1.13	1.43 (inactive)	-0.67	-0.363	0.868	-1.65 (inactive)	-1.51 (inactive)	-0.488 (inactive)	3.16	-0.298 (inactive)	-0.262	-0.441	-0.123	-0.261
C[C@H]1ON(c2ccccc2)[C@@H](c2ccccc2)[C@@H]1C(=O)N1C(=O)OC[C@@H]1c1ccccc1	-0.331	-0.111	-0.019	0.602	0.527	0.211	0.656	0.84 (inactive)	0.0477	-0.374	0.648	0.386 (inactive)	-0.0839 (inactive)	-0.299 (inactive)	0.352	-0.0337 (inactive)	-0.159	0.743	0.848	-0.0409
COc1ccc(C#Cc2ccc3c(c2)[C@]2(C(=O)N3)[C@H](C(=O)O)[C@H]3C(=O)O[C@H](c4ccccc4)[C@H](c4ccccc4)N3[C@@H]2c2ccc(OCCO)cc2)cc1	-0.397	0.959	-0.0344	0.903	0.357	1.88	0.976	-0.176 (inactive)	0.794	0.122	1.55	2.76 (inactive)	-0.0666 (inactive)	1.08 (inactive)	2.37	2.26 (inactive)	0.054	1	1.1	-0.0433
Cc1ccc(-c2cccc(=O)o2)cc1	0.139	-0.549	-0.0973	-0.304	-0.351	-0.411	-0.596	5.3 (inactive)	0.121	-0.353	-0.0072	-1.91 (inactive)	-1.56 (inactive)	1 (inactive)	-0.606	0.0307 (inactive)	-0.183	-0.175	-0.312	-0.105
COc1ccc(CCNC(=O)[C@@H]2c3ccccc3C(=O)N(Cc3ccccc3)[C@H]2c2ccc(CO)cc2)cc1	0.262	1.24	-0.0866	-0.101	-0.117	-0.0744	1.2	-2.26 (inactive)	0.0887	3.74	1.55	-1.34 (inactive)	-0.586 (inactive)	-0.332 (inactive)	3.23	1.95 (inactive)	0.06	0.107	0.233	-0.0978
CCCC=C(CCC)[C@@H](NS(=O)(=O)c1ccccc1)c1ccc(C(F)(F)F)cc1	-0.201	0.322	0.174	0.96	1.55	1.52	1.13	-2.28 (inactive)	1.05	0.28	1.39	0.3 (inactive)	1.39 (inactive)	12.1 (active)	3.47	-0.644 (inactive)	0.413	0.554	1.08	0.132
C[C@H]1NC(=O)C([C@@H](C)OCc2ccccc2)NC(=O)[C@@]23C(=O)N[C@@H](Cc4ccccc4)C2[C@H](C)[C@@]2(C)O[C@H]2C3/C=C/CC/C=C/CNC1=O (stereo not given in full)	-0.0367	0.245	0.0304	0.263	0.258	-0.178	-0.248	0.428 (inactive)	0.114	0.127	-0.1	0.607 (inactive)	-0.657 (inactive)	0.261 (inactive)	-0.147	2.13 (inactive)	-0.016	0.598	-0.0089	0.0143
COC(=O)C(CC#Cc1ccc2c(c1)[C@]1(C(=O)N2)[C@H](C(=O)N2CCc3cc(OC)c(OC)cc3C2)[C@H]2C(=O)O[C@H](c3ccccc3)[C@H](c3ccccc3)N2[C@@H]1c1ccc(O)cc1)C(=O)OC	0.145	0.305	0.0276	0.734	1.32	1.69	1.35	1.77 (inactive)	0.288	0.644	1.48	2.78 (inactive)	0.355 (inactive)	2.62 (inactive)	2.83	2.04 (inactive)	0.157	1.88	1.09	0.404
COC(=O)[C@@]1(Cc2ccc(OC)cc2)[C@H]2c3cc(C(=O)N4CCCC4)n(CCF)c3C[C@H]2CN1C(=O)c1ccccc1	3.09	-0.334	0.972	1.44	1.66	2.27	1.43	1.37 (inactive)	3.23	3	0.669	0.366 (inactive)	1.13 (inactive)	0.4 (inactive)	3.56	-1.09 (inactive)	1.64	-0.183	1.12	1.37
